This passage reports Potency results from PubChem BioAssay (Tox21).

A short description of assay [1]: Nuclear factor erythroid 2-related factor 2/antioxidant responsive element (Nrf2/ARE) small molecule agonists: qHTS cell viability counter screen in human keratinocytes (AID 1919968; active means well fitted curve in the direction sought with a large enough effect in the repeat runs; an effect the other way counts as inactive or inconclusive; further: nearly all actives have a fitted effect of over 55% in size). The method, boiled down:
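Measured as CellTiter-Fluor fluorescence, this readout tracks cytotoxicity in the same wells as the ARE-luciferase screen. HaCaT reporter cells (1,500/well) received compounds after a 5 h pre-incubation and were exposed for 23 h.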

Assay [2] has as its target Gonadotropin-releasing hormone receptor (Homo sapiens) (UniProt P30968). Nature of the assay: Human gonadotropin-releasing hormone receptor (GnRHR) small molecule agonists, calcium flux assay in GnRHR-HEK293 cells (AID 1920063). Further: nearly all actives have a fitted effect of over 35% in size. Summed up: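 Fluorescence kinetics (480 nm excitation, 540 nm emission; 3 min, 1 s steps) report calcium mobilisation in human GnRHR-HEK293 cells in agonist mode. Dye incubation: 1 h, 37 C.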
(In general: Calcium assays in cells follow changes in intracellular calcium, usually with a dye or a luminescent sensor.)

The target in assay [3] is KiSS-1 receptor (Homo sapiens) (UniProt Q969F8). Nature of the assay: Human kisspeptin (KISS1R) small molecule agonists, calcium flux assay in KISS1R-HEK293 cells (AID 1920064; active means well fitted curve in the direction sought with a large enough effect in the repeat runs; an effect the other way counts as inactive or inconclusive). The method, boiled down:
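Measures KISS1R agonism through calcium-sensitive dye fluorescence in stably transfected HEK293 cells, read for 3 min after pin-tool compound delivery; 15-point titrations in triplicate.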

Assay [4] can be described thus: G protein-coupled receptor (GPCR) small molecule agonists, calcium flux assay: HEK293 wild type cell line counter screen (AID 1920065). The method, boiled down: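 Readout: fluorescence at 480 nm excitation/540 nm emission, sampled at 1 s intervals for 3 min. Cells had been cultured 18 h, then dye-loaded 1 h at 37 C before compound or ATP addition.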
The nature of assay [5]: p53 small molecule agonists, cell-based qHTS assay with human liver microsomes (AID 1963577).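 Further: p53 response element beta-lactamase reporter cells with liver microsomes plus NADPH.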 The method, boiled down:
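HLM-supplemented p53RE-bla reporter assay: 16 h compound exposure at 37 C, microsomes and NADPH each 0.5 mg/mL final, read by fluorescence intensity.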
In general terms: In qHTS, concentration-response curves come from the screen itself.

The nature of assay [6]: p53 small molecule agonists, cell-based qHTS assay with rat liver microsomes (AID 1963578). The method, boiled down: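 Quantitative HTS of the Tox21 10K library: p53RE-bla cells, rat liver microsomes plus NADPH at 0.5 mg/mL final each, 16 h at 37 C, beta-lactamase fluorescence detection.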
Assay [7] is described as follows: p53 small molecule agonists, cell-based qHTS assay with human liver microsomes: qHTS cell viability counter screen (AID 1963579). Further: nearly all actives have a fitted effect of over 45% in size. Summed up: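 Viability of p53RE-bla cells is measured as CellTiter-Glo luminescence following a 16 h, 37 C incubation with compound, liver microsomes from human donors and NADPH.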
The nature of assay [8]: p53 small molecule agonists, cell-based qHTS assay with rat liver microsomes: qHTS cell viability counter screen (AID 1963580). Further: nearly all actives have a fitted effect of over 45% in size. The method, boiled down: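 HCT-116 p53RE-bla, 4,000 cells/well, 5 h pre-incubation; cpd + rat liver microsomes 0.5 mg/mL + NADPH 0.5 mg/mL (final); 16 h, 37 C; CellTiter-Glo, 30 min RT; luminescence.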
A short description of assay [9]: p53 small molecule agonists, cell-based qHTS assay: qHTS cell viability counter screen (AID 1963581). Further: nearly all actives have a fitted effect of over 45% in size. The method, boiled down:
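In the same plates used for the p53 bla reporter, HCT-116 cells given compounds for 16 h at 37 C received CellTiter-Glo; luminescence was recorded 30 min later at room temperature.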

In assay [10] the target is 5-hydroxytryptamine receptor 2A (Homo sapiens) (UniProt P28223). Nature of the assay: 5-hydroxytryptamine receptor 2A (HTR2A) small molecule antagonists, cell-based qHTS assay (AID 1963586). Further: nearly all actives have a fitted effect of over 45% in size. Summed up:
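Antagonist-mode intracellular calcium assay: DOI (4 nM) added after 5 min compound pre-incubation at room temperature to dye-loaded HTR2A-CHO cells. Fluorescence followed for 3 min, sampled every second.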

Assay [11] concerns the target Muscarinic acetylcholine receptor M1 (Homo sapiens) (UniProt P11229). The assay can be described thus: Cholinergic receptor muscarinic 1 (CHRM1) small molecule antagonists, cell-based qHTS assay (AID 1963588). Further: nearly all actives have a fitted effect of over 40% in size. Further: potency means the concentration at half of the fitted maximal effect. Summed up: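 CHRM1-CHO calcium-flux assay, antagonist mode. Cells were seeded 18 h, dye-loaded 1 h at 37 C and given compound for 5 min at RT, then acetylcholine was added at 50nM. FDSS fluorescence was read 3 min; 15 concentrations, three runs.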

Assay [12] shares this target. Nature of the assay: Cholinergic receptor muscarinic 1 (CHRM1) small molecule agonists, cell-based qHTS assay (AID 1963589). Further: nearly all actives have a fitted effect of over 35% in size. The method, boiled down: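 Each compound was tested at 15 concentrations across three independent runs on dye-loaded CHO cells stably expressing human CHRM1, reading intracellular calcium fluorescence kinetically at 1 sec intervals.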
For assay [13], the target named is Beta-2 adrenergic receptor (Homo sapiens) (UniProt P07550). The assay can be described thus: Adrenergic beta2 receptor (ADRB2) small molecule antagonists, cell-based qHTS assay (AID 1963592). Further: series mostly up to about 92 µM; nearly all actives have a fitted effect of over 50% in size. The method, boiled down: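 Cells (CHO, stable ADRB2 overexpression) incubated 18-20hr at 37C; compounds added from DMSO; agonist mix (1nM isoproterenol, 100uM IBMX, 25uM Ro-20-1724) added; 0.5hr RT; d2-cAMP and anti-cAMP-cryptate added; 1hr RT; 665/615 nm read.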
Sequence of Beta-2 adrenergic receptor (Homo sapiens) (P07550 whole entry, looked up): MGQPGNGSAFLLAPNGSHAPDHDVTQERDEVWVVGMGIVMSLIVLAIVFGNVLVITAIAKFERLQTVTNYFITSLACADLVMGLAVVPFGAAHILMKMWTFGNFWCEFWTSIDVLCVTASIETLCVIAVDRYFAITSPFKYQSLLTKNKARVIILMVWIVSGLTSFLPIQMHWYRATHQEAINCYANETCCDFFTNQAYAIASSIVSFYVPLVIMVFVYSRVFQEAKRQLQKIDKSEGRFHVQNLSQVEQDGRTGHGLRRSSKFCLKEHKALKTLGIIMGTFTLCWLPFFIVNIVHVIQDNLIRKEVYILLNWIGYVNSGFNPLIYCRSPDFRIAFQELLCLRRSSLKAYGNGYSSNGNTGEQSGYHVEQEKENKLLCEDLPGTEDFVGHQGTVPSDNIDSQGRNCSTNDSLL

Assay [14] deals with D(2) dopamine receptor (Homo sapiens) (UniProt P14416). The assay can be described thus: Dopamine D2 receptor (DRD2) small molecule agonists, cell-based qHTS assay (AID 1963594). Further: nearly all actives have a fitted effect of over 35% in size. Summed up:
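cAMP accumulation in DRD2-HEK293 cells measured by HTRF after 1 h detection; compounds added 10 min before NKH477 (200nM […]) forskolin-analogue stimulation, 30 min at room temperature, with Ro20-1724 present at 0.1 mM final.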

In assay [15] the target is 5-hydroxytryptamine receptor 2A (Homo sapiens) (UniProt P28223). Nature of the assay: 5-hydroxytryptamine receptor 2A (HTR2A) small molecule agonists, cell-based qHTS assay (AID 1963587). Further: nearly all actives have a fitted effect of over 30% in size. Further: potency means the concentration at half of the fitted maximal effect. The method, boiled down:
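Kinetic calcium-flux fluorescence (2 min, 1 sec intervals) after compound addition in agonist mode. HTR2A-CHO cells were cultured 18 h, then dye-loaded 1 h at 37 C.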

Assay [16] is described as follows: cAMP Responsive Elements (CRE) small molecule agonists, cell-based qHTS assay (AID 1963590). The method, boiled down:
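Cell line: CRE-bla HEK 293T; medium DMEM/10% dialyzed FBS/0.1 mM NEAA/1 mM pyruvate/25 mM HEPES; 3 h compound exposure; beta-lactamase FRET readout after 2 h substrate loading at RT.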

Assay [17] in a line: cAMP Responsive Elements (CRE) small molecule antagonists, cell-based qHTS assay (AID 1963591; active means well fitted inhibition curve with a large enough effect in the signal ratio in the repeat runs, not every such curve was filed as active; the % refers to the signal ratio). Summed up:
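Inhibition of NKH477-driven (0.25 uM final) CRE-beta-lactamase signal in HEK293T cells, 3 h compound exposure at 37 °C, detected by FRET substrate fluorescence.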

Assay [18] concerns the target Beta-2 adrenergic receptor (Homo sapiens) (UniProt P07550). The assay can be described thus: Adrenergic beta2 receptor (ADRB2) small molecule agonists, cell-based qHTS assay (AID 1963593).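 Further: CHO cells stably overexpressing human ADRB2.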 Summed up:
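CHO cells stably over-expressing ADRB2 were plated overnight at 37C, then dosed with compounds plus a stimulation mix containing 100uM IBMX and 25uM Ro-20-1724 for 0.5hr at room temperature. cAMP was measured by HTRF competition, 1hr.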

In assay [19] the target is D(2) dopamine receptor (Homo sapiens) (UniProt P14416). Nature of the assay: Dopamine D2 receptor (DRD2) small molecule antagonists, cell-based qHTS assay (AID 1963595; active means well fitted inhibition curve with a large enough effect in the signal ratio in the repeat runs, with a control signal flat; the % refers to the signal ratio). The method, boiled down:
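Human DRD2 antagonist qHTS measuring cAMP by HTRF. The cells are exposed to compound for 10 min, then to NKH477 (200 nM) and quinpirole (12 nM) for 30 min at RT, with Ro20-1724 (0.1 mM) present throughout.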

Assay [20] in a line: p53 small molecule agonists, cell-based qHTS assay (AID 1963582; active means well fitted activation curve with a large enough effect in the signal ratio in the repeat runs, not every such curve was filed as active; the % refers to the signal ratio). The method, boiled down: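 Compounds are pin-transferred in DMSO onto p53RE-bla cells and incubated 16 h at 37 C. The B/G FRET beta-lactamase substrate is then applied for 2 h at RT and fluorescence recorded.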

Each structure is given as a SMILES string. A number with no mark means an inactive call. Records with an inconclusive call do not appear. Active and inactive are the calls of the source. Unless noted, the call rests on the fitted dose curve.

Sequence of 5-hydroxytryptamine receptor 2A (Homo sapiens) (P28223 whole entry, looked up): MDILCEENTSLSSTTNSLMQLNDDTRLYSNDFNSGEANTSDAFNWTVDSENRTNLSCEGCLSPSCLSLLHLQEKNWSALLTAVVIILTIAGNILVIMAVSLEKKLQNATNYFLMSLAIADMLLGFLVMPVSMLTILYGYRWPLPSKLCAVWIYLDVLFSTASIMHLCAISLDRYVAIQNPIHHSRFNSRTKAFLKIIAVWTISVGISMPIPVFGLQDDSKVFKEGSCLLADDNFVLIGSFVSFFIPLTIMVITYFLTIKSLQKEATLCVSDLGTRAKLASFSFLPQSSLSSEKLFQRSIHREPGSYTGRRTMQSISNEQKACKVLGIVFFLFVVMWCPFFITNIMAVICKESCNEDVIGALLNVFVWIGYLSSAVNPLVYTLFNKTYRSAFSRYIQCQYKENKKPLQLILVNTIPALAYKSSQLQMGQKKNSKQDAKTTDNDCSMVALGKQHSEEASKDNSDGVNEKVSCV
Sequence of Gonadotropin-releasing hormone receptor (Homo sapiens) (P30968 whole entry, looked up): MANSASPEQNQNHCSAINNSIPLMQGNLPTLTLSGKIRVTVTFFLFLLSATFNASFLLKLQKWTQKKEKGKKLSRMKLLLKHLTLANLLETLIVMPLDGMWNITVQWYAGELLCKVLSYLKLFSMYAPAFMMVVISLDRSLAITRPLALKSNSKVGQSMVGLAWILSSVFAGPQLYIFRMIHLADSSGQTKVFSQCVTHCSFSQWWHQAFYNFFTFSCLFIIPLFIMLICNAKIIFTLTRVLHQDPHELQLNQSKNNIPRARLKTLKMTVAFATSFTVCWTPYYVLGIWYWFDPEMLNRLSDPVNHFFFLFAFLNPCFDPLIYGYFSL
Sequence of Muscarinic acetylcholine receptor M1 (Homo sapiens) (P11229 whole entry, looked up): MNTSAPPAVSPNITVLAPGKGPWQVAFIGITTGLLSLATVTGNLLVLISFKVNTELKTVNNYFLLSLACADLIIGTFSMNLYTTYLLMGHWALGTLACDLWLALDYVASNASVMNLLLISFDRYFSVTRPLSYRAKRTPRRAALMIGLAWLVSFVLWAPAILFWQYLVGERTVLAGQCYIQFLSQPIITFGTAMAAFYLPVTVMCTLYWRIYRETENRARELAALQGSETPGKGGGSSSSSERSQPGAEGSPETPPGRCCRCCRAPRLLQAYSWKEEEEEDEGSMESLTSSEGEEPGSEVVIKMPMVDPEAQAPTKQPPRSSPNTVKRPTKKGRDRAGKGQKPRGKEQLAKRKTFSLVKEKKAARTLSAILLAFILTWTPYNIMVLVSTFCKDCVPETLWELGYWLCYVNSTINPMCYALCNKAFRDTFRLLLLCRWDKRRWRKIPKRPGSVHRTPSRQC
Sequence of D(2) dopamine receptor (Homo sapiens) (P14416 whole entry, looked up): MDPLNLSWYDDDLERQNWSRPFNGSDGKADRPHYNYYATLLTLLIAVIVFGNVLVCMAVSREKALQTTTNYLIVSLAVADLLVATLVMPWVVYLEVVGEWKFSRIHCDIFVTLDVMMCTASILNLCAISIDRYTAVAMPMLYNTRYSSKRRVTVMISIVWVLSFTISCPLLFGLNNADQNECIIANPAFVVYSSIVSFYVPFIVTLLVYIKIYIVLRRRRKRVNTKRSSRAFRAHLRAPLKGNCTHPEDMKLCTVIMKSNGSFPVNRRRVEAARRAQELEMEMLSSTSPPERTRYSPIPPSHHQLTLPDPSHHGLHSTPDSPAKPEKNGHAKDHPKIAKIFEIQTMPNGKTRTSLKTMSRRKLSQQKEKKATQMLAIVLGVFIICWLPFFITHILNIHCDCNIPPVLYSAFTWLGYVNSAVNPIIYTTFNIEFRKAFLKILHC
Sequence of KiSS-1 receptor (Homo sapiens) (Q969F8 whole entry, looked up): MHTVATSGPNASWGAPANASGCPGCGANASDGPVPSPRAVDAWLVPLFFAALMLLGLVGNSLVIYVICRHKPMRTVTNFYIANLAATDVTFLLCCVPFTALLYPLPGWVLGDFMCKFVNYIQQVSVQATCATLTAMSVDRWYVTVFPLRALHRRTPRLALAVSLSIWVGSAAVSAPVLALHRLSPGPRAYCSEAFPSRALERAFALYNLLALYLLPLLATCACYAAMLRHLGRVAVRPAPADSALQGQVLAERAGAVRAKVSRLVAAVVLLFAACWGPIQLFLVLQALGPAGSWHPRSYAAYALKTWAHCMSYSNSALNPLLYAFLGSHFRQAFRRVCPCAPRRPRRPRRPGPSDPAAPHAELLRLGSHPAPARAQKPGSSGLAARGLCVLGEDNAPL

As for `O=[N+]([O-])c1ccc2ncccc2c1`, the Potency entry in assay [1], in [2], in assay [3], in assay [4], in [5] and in assay [6] was “inactive” each time. Besides, the Potency result in [7], in [8], in [9], in assay [10], in assay [11] and in assay [12] was “inactive” throughout. Further, the Potency entry in assay [13] and in assay [14] was “inactive” each time.
With `CCCCCSCCCCC`, the Potency result in assay [1], in assay [2], in assay [3], in assay [4], in assay [5] and in assay [6] was “inactive” each time. Besides, the Potency entry in [7], in assay [8], in assay [9], in assay [10], in assay [15] and in assay [11] was “inactive” in each case. For the same compound, the Potency entry in assay [12], in assay [16], in assay [17], in assay [13], in [18] and in assay [14] was “inactive” in each case. Further, the Potency result in assay [19] is “inactive”.
For the compound `CCCCCCOC(=O)c1ccccc1`, the Potency result in assay [1], in assay [2], in assay [3], in assay [4], in assay [5] and in [6] was “inactive” in each case. For the same compound, the Potency result in assay [7], in assay [8], in assay [10], in assay [15], in [11] and in assay [12] was “inactive” throughout. The Potency entry in [16], in [13], in assay [14] and in assay [19] was “inactive” each time.
On to `Cn1c(N)nc2nc[nH]c2c1=O`, for which the Potency entry in [1], in assay [2], in assay [3], in assay [4], in assay [5] and in [6] was “inactive” in each case. Further, the Potency entry in assay [7], in assay [8], in [15], in assay [11], in assay [12] and in assay [17] was “inactive” throughout.
For `CCCCN1C(=O)[C@@H]([C@H](O)C2CCCCC2)NC(=O)C12CCN(Cc1ccc(Oc3ccc(C(=O)O)cc3)cc1)CC2`, the Potency result in assay [1], in assay [2], in [3], in assay [4], in [5] and in assay [6] was “inactive” each time. In addition, the Potency result in [7], in assay [8], in [13] and in [19] was “inactive” each time. For the same compound, the Potency in [15] was 24.5 µM (active).
Consider `Clc1cc(Cl)c2c(c1)N=C1CCCCCN1C2`, for which the Potency entry in assay [1], in assay [2], in assay [3], in assay [4], in [5] and in [6] was “inactive” in each case. Moreover, the Potency result in assay [7], in assay [8], in assay [20], in [10], in assay [15] and in [12] was “inactive” each time. Further, the Potency entry in assay [13], in assay [18] and in assay [14] was “inactive” throughout.
On to `Cc1cc(-c2ccc(N=Nc3cc(S(=O)(=O)O)c4ccccc4c3N)c(C)c2)ccc1N=Nc1cc(S(=O)(=O)O)c2ccccc2c1N`, for which the Potency result in [1], in assay [2], in [3], in assay [4], in [5] and in [6] was “inactive” in each case. Moreover, the Potency entry in assay [7], in assay [8], in [9], in assay [10], in assay [15] and in assay [17] was “inactive” throughout. Besides, the Potency entry in assay [13], in assay [18], in assay [14] and in assay [19] was “inactive” in each case. In addition, in assay [11], the Potency is 7.52 µM (active).
Turning to `CCC(C)(CN(C)C)OC(=O)c1ccccc1` (configuration not stated), the Potency result in [1], in assay [2], in [3], in [4], in [5] and in assay [6] was “inactive” in each case. The Potency entry in assay [7], in assay [8], in assay [9], in [10], in assay [11] and in [12] was “inactive” in each case. Moreover, the Potency result in assay [16], in [17], in assay [13], in assay [18], in [14] and in [19] was “inactive” each time.
